Screens deposited in PubChem BioAssay by several laboratories.
In the library only some 3.3% were active in any assay of this set; here they are far more common.
esBAF inh: inhibitors of esBAF chromatin remodeling in mouse ES cells. Bmi1-luciferase knock-in reporter, 24 h; 100% = twice the neutral-well signal. reporter increase, % at 12.5 µM. 2% of 350,000 active; in the data active = activation above about 40%; inconclusive = no clear call, values can overlap the other calls;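 also: 0% = median of the plate's neutral control wells and 100% = double that signal; a rise in the Bmi1 reporter signal indicates esBAF inhibition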
Gli-Sufu antag: blocks Gli-Sufu signaling in a luciferase reporter; Sufu-KO-LIGHT fibroblasts, Gli luciferase reporter luminescence; inhibition, % at 5 µM; 0.74% of 340,000 active;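 active = inhibition above about 55%, limit read from the data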;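 also: 0% = DMSO-treated cells and 100% = wells with medium but no cells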
Jurkat NFkB inh: inhibitors of the PMA/ionomycin-induced NF-kB reporter in Jurkat cells. PMA/ionomycin-induced NF-kB luciferase reporter, luminescence. inhibition, % at 4 µM. 0.53% of 330,000 active. AID 435003; in the data active = inhibition above about 50%
697 NFkB inh: lowers PMA/ionomycin-induced NF-kB signal in 697 B cells | 697 B-cell NF-kB luciferase reporter, 16 h | inhibition, % at 4 µM | 0.33% of 330,000 active | AID 435022; in the data active = inhibition above about 35%
SMARCA2 act: activators of SMARCA2 function. MG213 cells, MMTV-luciferase reporter, dexamethasone, overnight. activation, % at 9.1 µM. 1% of 370,000 active. AID 652017; in the data active = activation above about 7.8%;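 also: 0% = vehicle wells and 100% = reference activator wells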
* hit, by the source's call; ? = inconclusive; nt = no result given.

SMILES	esBAF inh	Gli-Sufu antag	Jurkat NFkB inh	697 NFkB inh	SMARCA2 act
Cc1ccc(NC(=S)NC(=O)C2CCCC2)c(Br)c1	67*	-33	-132	-190	6
O=C(Nc1ccccc1F)c1ccc(-c2cccc([N+](=O)[O-])c2)o1	27	-77	-23	21	3
COc1ccc(/C(N)=N/OC(=O)Cc2cccs2)cc1	60*	-85	-88	-86	7
c1cncc(-c2nc(-c3cccs3)cs2)c1	22	4	2	-9	4
O=C1/C(=C/c2ccc([N+](=O)[O-])cc2)CCc2ccccc21	nt	nt	-53	-54	nt
COc1ccc(S(=O)(=O)N[C@@H]2C=C[C@@H](CC(=O)N3CCC(Cc4ccccc4)CC3)O[C@H]2CO)cc1	6	nt	nt	nt	nt
CC(C)NC(=O)N[C@@H]1CC[C@@H](CCNS(=O)(=O)c2ccc(Cl)cc2)O[C@@H]1CO	4	nt	nt	nt	nt
CCCn1nnc(NC(=O)c2cc3ccccc3o2)n1	50*	-57	-68	-31	8
COC(=O)Cc1csc(Nc2ccccc2Cl)n1	54*	-9	-10	1	3
Cc1ccc(NC(=S)Nn2cnnc2)c(C)c1	-4	nt	5	21	4
CCCOC1CCCN(C(=O)c2cc(COc3ccc(F)c(F)c3)on2)C1 (stereo not drawn)	47*	-11	-88	-110	1
CCOc1ccc(NC(=O)c2ccc(Br)o2)c([N+](=O)[O-])c1	50*	-55	-32	-58	0
O=C(Nc1ccc(F)c(Cl)c1)c1ccc2c(c1)OCO2	55*	-132	-121	-142	3
Cc1ccc2nc(C(O)C(O)c3nc4ccc(C)cc4[nH]3)[nH]c2c1 (stereo not drawn)	43*	-23	-57	-75	2
O=C(Nc1cccc(Cl)c1)NC1CC2CCC1C2 (stereo not drawn)	50*	-17	-57	-28	1
COc1ccc(S(=O)(=O)Nc2cccc3c2O[C@H](CN(C)C(=O)Nc2c(C)noc2C)[C@H](C)CN([C@H](C)CO)C3=O)cc1	2	nt	nt	nt	nt
Clc1ccc(Cn2nnc(-c3ccc(CN4CCOCC4)cc3)n2)cc1	52*	1	-15	-25	-4
Cc1noc(C)c1NC(=O)Nc1ccc2c(c1)CC(=O)N([C@@H](C)CO)C[C@@H](C)[C@H](CN(C)C)O2	-1	nt	nt	nt	nt
O=C(C[C@@H]1CC[C@@H]2[C@H](COC[C@H](O)CN2C(=O)c2ccc(F)cc2)O1)NC1Cc2ccccc2C1	-5	nt	nt	nt	nt
O=S(=O)(Nc1ccc(-c2nc3cccnc3s2)cc1)c1cccs1	31	-23	-25	-26	5
CC(=NNC(=S)N1CCN(C2CCCCCC2)CC1)c1ccccn1	nt	65*	nt	nt	-6
O=c1[nH]c(CSc2nc3ccccc3[nH]2)nc2c1cnn2-c1ccccc1	nt	nt	7	-35	-3
Cc1ccc(/C(=N/Nc2ncnc3ccccc23)C(=O)O)cc1	52*	-12	-51	-62	3
COCC(=O)Nc1ccc2c(c1)C(=O)N(C)C[C@@H](OC)[C@@H](C)CN(C(=O)c1ccccn1)[C@H](C)CO2	-2	nt	nt	nt	nt
c1ccc(Nc2nc(-c3cccs3)cs2)nc1	-33	-37	-149	-202	2
SMILES	esBAF inh	Gli-Sufu antag	Jurkat NFkB inh	697 NFkB inh	SMARCA2 act
O=C(NCC1CCCCC1)c1cc2ccccc2cc1O	54*	-10	-37	-16	-5
Cc1noc(C)c1-c1ccc(C(=O)Nc2cccc(C(F)(F)F)c2)c2occc12	53*	nt	nt	nt	-1
O=C(NCC[C@H]1CC[C@H](NS(=O)(=O)c2ccc(Cl)cc2)[C@@H](CO)O1)c1ccccc1F	1	nt	nt	nt	nt
Cc1ccccc1-c1ccc([C@@H]2[C@H](CO)N3CCCCN(C(=O)c4cccnc4)C[C@@H]23)cc1	1	nt	nt	nt	nt
COc1ccc(Cl)cc1C(=O)Nc1ccc(Br)c(C)n1	61*	-56	-48	-59	0
CC(C)NC(=O)Nc1ccc2c(c1)C(=O)N([C@H](C)CO)C[C@@H](C)[C@H](CN(C)C(=O)NC1CCCCC1)OCCCC[C@@H](C)O2	5	nt	nt	nt	nt
C[C@H](CO)N1C[C@H](C)[C@H](CN(C)C(=O)c2ccccc2)OCCCC[C@H](C)Oc2ccc(NC(=O)C3CCCCC3)cc2C1=O	14	nt	nt	nt	nt
CC(=O)N(c1nnc(-c2cccc(C)c2)s1)C1CCCC1	52*	-26	-101	-95	0
Cn1cc(Cl)c(C(=O)N/N=C/c2ccc3c4c(cccc24)CC3)n1	63*	-56	-73	-104	nt
c1cncc(-c2nc(-c3ccc4c(c3)OCO4)cs2)c1	52*	-77	-113	-130	7
C[C@@H]1CN([C@@H](C)CO)C(=O)c2cc(C#CC3(O)CCCC3)cnc2O[C@@H]1CN(C)C(=O)CC1CC1	-1	nt	nt	nt	nt
O=C(NCCN1C(=O)C2C3C=CC(C3)C2C1=O)Nc1cccnc1 (stereo not drawn)	3	-5	-4	-2	-2
COc1ccc2cc3c(N)c(C(=O)N4CCCC4)sc3nc2c1	nt	-13	0	4	0
CC(=O)c1ccc(OCc2cc(C(=O)N(C)C(C)c3nccs3)no2)cc1 (stereo not drawn)	54*	-19	-10	-45	-1
C[C@@H]1CN([C@H](C)CO)C(=O)c2cc(NS(C)(=O)=O)ccc2O[C@@H]1CN(C)Cc1ccccc1	-1	nt	nt	nt	nt
CC1=Nc2cc(C(=O)O)ccc2Sc2ccc(Br)cc21	-3	-5	-1	30	-3
Oc1ccccc1/C=N/NC(=S)NC1CC2CCC1C2 (stereo not drawn)	66*	3	-52	-161	1
CO[C@H]1CN(C)C(=O)c2ccc(NC(=O)c3ccccc3F)cc2OC[C@@H](C)N(CC2CC2)C[C@H]1C	-6	nt	nt	nt	nt
O=[N+]([O-])c1ccc2nc(-c3ccccc3)n(OCc3ccc(Cl)cc3)c2c1	62*	-21	-132	-184	3
COc1ccccc1N1CCN(Cc2cc(Br)c(O)c3ncccc23)CC1	-40	58*	47	-111	-2
Cc1csc(NC(=O)Cc2c(F)cccc2Cl)n1	62*	-31	-48	-55	7
Cc1ccc(C(=O)N/N=C/c2ccoc2)cc1C	50*	-23	-17	-6	0
Cc1c(C(=O)NC2CCCCC2)oc2ccc(F)cc12	43*	-52	-62	-85	4
Oc1ccc(Cc2ccccc2)c2cccnc12	-32	-15	nt	nt	-4
COC(=O)N(C)c1nc2ccccc2s1	27	3	-22	-11	3
COc1ccc(S(=O)(=O)N(C)C[C@@H]2Oc3c(NC(=O)C4CCCCC4)cccc3C(=O)N([C@H](C)CO)C[C@@H]2C)cc1	-1	nt	nt	nt	nt
CC1(C)CC(=O)C=C(c2ccc(-c3ccccc3)cc2)C1=O	78*	nt	nt	nt	3
Cc1ccccc1NC(=O)c1cnn(-c2ccccc2)c1C	75*	-33	-54	-98	3
Cc1csc(NC(=O)Nc2cccc(Cl)c2)n1	88*	-4	-56	-77	4
Cc1[nH]c(=O)c(C(=O)/C=C/c2ccccc2F)c2c1CCCC2	43*	3	8	1	-8
